High-throughput results from PubChem.
KB-V1 MDR tox: qHTS assay for MDR1-selective chemotherapeutics: Primary screen using the drug-selected MDR subline cells KB-V1; KB-V1 MDR cells viability, CellTiter-Glo, 72 h; Potency, µM (doses to about 46.1 µM), hits mostly cytotoxic; 400,000 compounds, 3.4% hits; AID 1347076, 2019; further: nearly all actives have a fitted effect of over 60% in size
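Cells of the MDR subline KB-V1 are plated, dosed with compound at multiple concentrations, and incubated 72 h at 37 degrees C; CellTiter-Glo is then added and luminescence read after 10 min.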
KB-3-1 cytotox: qHTS assay for MDR1-selective chemotherapeutics: Primary screen using the parental adenocarcinoma cell KB-3-1 | KB-3-1 viability, CellTiter-Glo ATP luminescence, 72 h | Potency, µM (top dose mostly 46.1 µM), hits mostly cytotoxic | 400,000 compounds, 1.4% hits; further: nearly all actives have a fitted effect of over 60% in size
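Parental KB-3-1 adenocarcinoma cells in phenol-red-free DMEM with 10% FBS were pin-treated with compounds at several concentrations, incubated 72 h at 37 °C, and viability read by CellTiter-Glo luminescence; concentration-effect curves were fitted after normalization.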
HT1080-NT tox: qHTS for induction of synthetic lethality in tumor cells producing 2HG: qHTS for the HT-1080-NT fibrosarcoma cell line | Potency, µM (titrated, usually from 46.1 µM), actives largely listed as cytotoxic | 360,000 compounds, 1.6% hits | HT-1080-NT fibrosarcoma viability, CellTiter-Glo ATP luminescence, 48 h;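 further: NT is the 2HG producing partner of a matched IDH1 knockdown line; nearly all actives have a fitted effect of over 55% in size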
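HT-1080-NT fibrosarcoma cells (2HG-overproducing), 750 cells/well in RPMI with 5% FBS, dosed after 2 h and incubated 48 h at 37C. CellTiter-Glo luminescence normalized to DMSO and no-cell wells; concentration-response curves fitted and classed.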
SW480 rereplic: A quantitative high throughput screen for small molecules that induce DNA re-replication in SW480 colon adenocarcinoma cells | SW480 DNA re-replication, Hoechst DNA content imaging, 48 h | Potency, µM (titrated, usually from 46.1 µM), usual class: activators | 340,000 compounds, 1.8% hits | AID 624297, 2012; further: nearly all actives have a fitted effect of over 55% in size
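DNA re-replication was detected as more nuclei of elevated Hoechst intensity after 48 hr exposure to compound (23 nL pinned per well of 250 cells).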
HT1080 IDH1KD tx: qHTS for induction of synthetic lethality in tumor cells producing 2HG: qHTS for the HT-1080-IDH1KD cell line; HT-1080 IDH1 knockdown viability, ATP luminescence, 48 h; Potency, µM (doses to about 46.1 µM), most hits filed as cytotoxic; 360,000 compounds, 2% hits
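Cytotoxicity counter-line: IDH1KD HT-1080, 48 h, CellTiter-Glo. Curves classed by r2, magnitude and activity.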
MCF10A rereplic: A quantitative high throughput screen for small molecules that induce DNA re-replication in MCF 10a normal breast cells; Potency, µM (doses to about 46.1 µM), hits mostly activators; MCF 10A DNA re-replication, Hoechst nuclear intensity, 48 h; 350,000 compounds, 2.9% hits; further: nearly all actives have a fitted effect of over 50% in size
A number is an active result; - = inactive; ? = inconclusive; . = not tested or not shown; [ ] = another dose, or the depositor's remark. Rows were chosen to be rich in hits. Some 7.9% of all compounds tested hit in one or more screens of this group. The call rests on the fitted dose curve; in most records, active means well fitted curve in the direction sought with a large enough effect; inconclusive means small, poorly fitted or top-dose-only effect, or another doubt; inactive means no such curve, though single readings can be large; an effect the other way counts as inactive or inconclusive.

SMILES | KB-V1 MDR tox | KB-3-1 cytotox | HT1080-NT tox | SW480 rereplic | HT1080 IDH1KD tx | MCF10A rereplic
COc1ccc(-c2ccc(C(=O)NCCN(C)C)c3occc23)c(C)c1 | - | - | 29µM | . | 18µM | .
S=C(NNc1cccc(Cl)c1)NC1CCCCC1 | - | - | ? | ? | 15µM | ?
Cc1cccc(-n2ccnc2SCC(=O)Nc2nccs2)c1 | - | - | - | - | - | -
CCC1=Nc2cc(C(=O)NCc3ccccc3Cl)ccc2Sc2ccc(C)cc21 | ? | 3.7µM | . | . | . | .
CCc1ccccc1NC(=O)Cn1c(=O)n(-c2ccc(C)cc2)c(=O)c2c1c1cc(C)ccc1n2C | - | - | . | . | . | .
COC(=O)C1(c2ccccc2)NC(c2cccs2)C2C(=O)N(c3ccccc3)C(=O)C21 (stereo not given) | 23.1µM | ? | - | - | - | -
Clc1ccc(SCCCCn2ccnc2)cc1 | - | - | - | - | - | 10µM
Cc1cccc(Cn2c(SCc3ccc(C(=O)NCCc4ccccc4)cc3)nc3ccncc32)c1 | - | ? | . | . | . | .
CCOc1cccc(C2C(C(=O)c3ccco3)=C(O)C(=O)N2c2nnc(C)s2)c1 (stereo not given) | - | - | -[9.24 µM] | 5.8µM | - | -
COc1ccc(CCNC(=O)C(=O)NCC2CCCN2S(=O)(=O)c2ccccc2)cc1 (stereo not given) | - | - | ? | 4.6µM | - | ?
COc1ccc(C#Cc2c(C=O)n(C)c3ccccc23)cc1 | - | ? | - | 21µM | - | ?
O=C1CCCc2c1oc1c2CCCC1 | - | - | - | - | - | -
CCCCNC(=O)c1cc2c(-c3ccc(Cl)cc3)nn(C)c2s1 | - | - | - | - | - | ?
O=C(Cc1ccc(Cl)cc1)c1c[nH]c(C(=O)NCCCn2ccnc2)c1 | - | - | - | - | - | 1.84µM
CN(C(=O)NC1CCCCC1)[C@H]1C[C@H]2c3[nH]c4ccccc4c3CCN2C(=O)[C@H]1CO | - | 6.51µM | - | . | - | .
CC(C)NC(=O)COC(=O)CNC(=O)C1CCCCC1 | - | - | . | . | . | .
Cc1nc(-c2cccnc2)sc1C(=O)Nc1cccc(C(F)(F)F)c1 | 16µM | - | - | - | - | -
CCOC(=O)c1c(C)[nH]c(C)c1C(=O)COC(=O)c1cccc(S(=O)(=O)N(CC)CC)c1 | - | - | - | - | - | ?
COc1cc(/C=N/n2cnc3c(sc4nc(C)cc(C)c43)c2=O)ccc1O | - | - | - | ? | - | -
Cc1ccc(NC(=O)C(=O)NCCCN2CCCC2=O)cc1 | - | - | - | - | - | -
CCOC(=O)c1cc2c(=O)n3cccc(C)c3nc2n(Cc2ccco2)c1=NC(=O)c1ccccc1 | ? | - | - | ? | - | 8.2µM
Cc1ccc(NC(=S)c2ccncc2)c(C)c1 | ? | - | - | ? | - | ?
Cc1ccc(N2CCN(S(=O)(=O)c3nnc(NC(=O)c4cccc(F)c4)s3)CC2)cc1 | - | - | . | . | . | .
COc1ccc(-c2nnc(SCC(=O)c3[nH]c(C)c(C(C)=O)c3C)o2)cc1 | ? | - | - | - | - | -
COc1cc(-c2cc(C(=O)Nc3cccc(C(C)=O)c3)c3ccccc3n2)cc(OC)c1OC | 21µM | ? | - | - | ? | ?
CCC(=O)N1CCc2cc(S(=O)(=O)CCC(=O)N3CCN(c4ccccc4Cl)CC3)ccc21 | - | - | . | . | . | .
CCSc1nnc(NC(=O)c2cccc(OCc3c(C)noc3C)c2)s1 | - | - | - | - | - | ?
CN(CC(=O)Nc1ccccc1Br)C(=O)c1ccccc1OCc1ccc(Cl)cc1 | 5.8µM | ? | - | - | - | -
CCCSc1ncnc2c1c(-c1ccccc1)cn2-c1ccccc1OC | ? | - | . | . | . | .
